Most compounds without a hit are left out; they make up all but 2.1% or so of the library.
F508del corr: correctors of CFTR F508del function in bronchial epithelial cells; CFBE cells, YFP halide quenching; stimulated with forskolin plus potentiator P3; % fluorescence drop versus neutral controls; activity (quench increase), % at 7.58 µM; hit rate 0.36% among 350,000; AID 720511;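 active = mean added fluorescence quench of at least 8% versus neutral control, with both replicates also reaching 8%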;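 also: cells transiently co-express mutant CFTR-F508del with the halide-sensitive YFP; corrector assay measuring rescue of mutant channel to the surface after 24 h compound exposure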
ARNT TACC3 PPI: disruptors of human ARNT/TACC3 interaction; inhibition, % at 9.99 µM; Q9Y6A5; hit rate 0.66% among 390,000; AlphaScreen His-ARNT PAS-B/GST-TACC3 binding, luminescence; TACC3 fragment carries E629A point mutation;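 active = mean inhibition of replicates at least 50% and at least half of replicates each reaching 50%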
ERAP1 HTS inh: inhibitors of human ERAP1 aminopeptidase; recombinant ERAP1, Leu-AMC fluorescence, 60 min; inhibition, % at 10.7 µM; hit rate 0.15% among 340,000; AID 652197;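 active = mean replicate inhibition of at least 30%, or all replicates individually reaching that 30% level; inactive = mean below 30% and not every replicate reaching it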
Target sequence (Q9NZ08 whole entry, looked up): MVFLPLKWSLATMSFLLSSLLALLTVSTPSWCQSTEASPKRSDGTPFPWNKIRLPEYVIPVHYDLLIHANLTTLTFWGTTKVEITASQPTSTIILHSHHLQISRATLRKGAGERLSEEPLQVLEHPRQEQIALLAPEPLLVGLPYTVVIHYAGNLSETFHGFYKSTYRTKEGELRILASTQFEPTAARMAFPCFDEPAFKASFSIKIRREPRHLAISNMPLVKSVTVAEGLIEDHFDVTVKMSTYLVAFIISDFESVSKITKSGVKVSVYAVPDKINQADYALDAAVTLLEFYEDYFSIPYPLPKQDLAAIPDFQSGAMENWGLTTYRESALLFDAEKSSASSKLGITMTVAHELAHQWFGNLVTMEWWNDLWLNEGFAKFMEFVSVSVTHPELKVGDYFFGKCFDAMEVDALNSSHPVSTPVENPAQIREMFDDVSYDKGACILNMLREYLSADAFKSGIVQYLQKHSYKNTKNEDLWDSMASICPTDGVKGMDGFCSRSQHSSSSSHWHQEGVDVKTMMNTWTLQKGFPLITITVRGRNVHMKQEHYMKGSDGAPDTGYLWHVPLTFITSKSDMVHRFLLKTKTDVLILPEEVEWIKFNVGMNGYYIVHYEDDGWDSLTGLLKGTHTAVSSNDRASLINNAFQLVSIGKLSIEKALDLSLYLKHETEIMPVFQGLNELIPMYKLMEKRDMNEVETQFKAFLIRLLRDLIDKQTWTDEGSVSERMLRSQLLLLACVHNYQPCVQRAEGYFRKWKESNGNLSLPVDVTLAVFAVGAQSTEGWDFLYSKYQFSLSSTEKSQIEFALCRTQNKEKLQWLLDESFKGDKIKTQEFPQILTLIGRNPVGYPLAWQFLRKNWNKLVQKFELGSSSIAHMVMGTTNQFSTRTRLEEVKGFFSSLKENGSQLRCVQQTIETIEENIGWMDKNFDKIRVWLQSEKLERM
PvdQ inh: blocks Pseudomonas aeruginosa PvdQ acylase activity. hit rate 0.063% among 340,000. AID 488965. inhibition, % at 10 µM. purified PvdQ acylase, fluorescence plate reader; in the data active = inhibition above about 30%, passing the limit was not always enough
rRNA inh HTS: inhibits bacterial ribosomal RNA function over humanized ribosomes; hit rate 1.6% among 350,000; GFP signal change (wild-type ribosome), % (concentration not given with the values); E. coli WT GFP vs humanized-ribosome RFP mutants, fluorescence, 24 h; stronger effect = lower value; DMSO median 0, no signal -100;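 active = significant combined selectivity score with lowered wild-type GFP, culture density cut under 30%, mutant RFP and density less affected; inactive = any of these conditions unmet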
Large screens that a line does not name were inactive; ! = a repeat was not active.

NCC(=O)NNC(=O)OCC1c2ccccc2-c2ccccc21	F508del corr 8.6
CC(=O)Nc1ccc(S(=O)(=O)Nc2cccc(-c3csc(C)n3)c2)cc1	none (no result: ARNT TACC3 PPI, rRNA inh HTS)
CCCCc1ccc(NC(=O)CSc2nc3ncccc3[nH]2)cc1	rRNA inh HTS -26
CCCN(C)C[C@H]1OCc2cnnn2CCCC(=O)N([C@@H](C)CO)C[C@@H]1C	none (no result: PvdQ inh)
O=C(Nc1ccc(Cl)cc1Cl)Nn1cnnc1	none (no result: ARNT TACC3 PPI)
O=C(NC[C@H]1CC[C@@H]2[C@@H](CN2S(=O)(=O)c2ccccc2[N+](=O)[O-])O1)C1CCC1	none (no result: ARNT TACC3 PPI, PvdQ inh, rRNA inh HTS)
CC1CCC/C(=C\Nc2ccc(O)cc2)C1=O (stereo not given)	ARNT TACC3 PPI 21 (no result: F508del corr, ERAP1 HTS inh, rRNA inh HTS)
Cc1[nH][nH]c(=O)c1C(c1ccc(-c2cccc(Cl)c2)o1)c1c(C)[nH][nH]c1=O	ARNT TACC3 PPI 50 (no result: F508del corr, ERAP1 HTS inh, rRNA inh HTS)
Cc1nn(C)cc1NC(=O)C[C@@H]1CC[C@H]2[C@@H](COc3ccc(NC(=O)C(C)C)cc3C(=O)N2C)O1	none (no result: ERAP1 HTS inh, PvdQ inh)
CS(=O)(=O)N1CCc2cc(NC(=O)c3ccc(Cl)cc3Cl)ccc21	rRNA inh HTS -24
O=S(=O)(Nc1nc2ccccc2nc1NCC1CCCO1)c1cccc(Cl)c1 (stereo not given)	rRNA inh HTS -24
NC(=O)[C@H]1[C@@H]2C(=O)O[C@@H](c3ccccc3)[C@@H](c3ccccc3)N2[C@@H](c2ccc(OCCO)cc2)[C@]12C(=O)Nc1ccccc12	none (no result: PvdQ inh, rRNA inh HTS)
Cc1cc(C)n2nc(SC(C)C(=O)Nc3ccccc3F)nc2n1 (stereo not given)	ARNT TACC3 PPI active
CC(C)NC(=O)N[C@H]1C=C[C@H](CC(=O)NC2Cc3ccccc3C2)O[C@@H]1CO	none (no result: PvdQ inh)
Cc1noc(C)c1S(=O)(=O)Nc1ccc2c(c1)C(=O)N([C@@H](C)CO)C[C@H](C)[C@@H](CN(C)Cc1ccncc1)OCCCC[C@H](C)O2	none (no result: PvdQ inh)
C[C@H](CO)N1C[C@H](C)[C@@H](CN(C)Cc2ccc3c(c2)OCO3)Oc2ccc(NC(=O)Nc3cccc4ccccc34)cc2CC1=O	none (no result: PvdQ inh)
CN(C)S(=O)(=O)c1cccc(NC(=S)N/N=C/c2cc(Br)ccc2O)c1	ARNT TACC3 PPI 62.4
CCC(=O)N1[C@H](C(=O)NCc2ccccc2F)[C@@H](CO)[C@@H]2Cn3c(cccc3=O)[C@@H]21	none (no result: ARNT TACC3 PPI, ERAP1 HTS inh, PvdQ inh)
CN(C)S(=O)(=O)c1cccc(NC(=S)N/N=C/c2cccc(O)c2)c1	none (no result: F508del corr)
CCc1ccc(C(=O)CSc2nc(C)cc(=O)[nH]2)cc1	rRNA inh HTS -27
COCCCNc1ccn2nc(-c3cccc(Cl)c3)cc2n1	none (no result: ARNT TACC3 PPI, PvdQ inh)
Cc1cc(=O)n(-c2ccc(C(=O)O)cc2)[nH]1	ARNT TACC3 PPI 50
C[C@@H]1CCCCO[C@@H](CN(C)C(=O)c2ccccc2)[C@H](C)CN([C@@H](C)CO)C(=O)c2cc(NC(=O)Nc3cccc4ccccc34)ccc2O1	none (no result: PvdQ inh)
COCC(=O)N1[C@@H]2c3ccc(/C=C/c4ccccc4)c(=O)n3C[C@H]1[C@H](CO)[C@H]2C(=O)N1CCOCC1	ERAP1 HTS inh 108 (no result: F508del corr, PvdQ inh)
CCOC(=O)C1CCCN(C(=O)c2csc(-c3ccc4c(c3)CCO4)n2)C1 (stereo not given)	rRNA inh HTS -40.9
COc1ccccc1/C=C/C(=O)c1ccc(Cl)cc1	none (no result: F508del corr, ERAP1 HTS inh, rRNA inh HTS)
COc1cccc(C2=CC(c3ccc(N(C)C)cc3)n3nnnc3N2)c1 (stereo not given)	none (no result: F508del corr, ERAP1 HTS inh, rRNA inh HTS)
O=c1[nH][nH]cc1C=Nc1ccc(Cl)cc1Cl	none (no result: F508del corr)
COc1ccc(CN(C)C[C@H]2Oc3c(NS(=O)(=O)c4cccs4)cccc3C(=O)N([C@@H](C)CO)C[C@H]2C)cc1	none (no result: PvdQ inh)
O=C(Cc1ccccc1)N1CC(=O)N2[C@H](C1)[C@@H](c1ccc(C#Cc3ccccc3)cc1)[C@@H]2CO	F508del corr 8.0 (no result: ARNT TACC3 PPI, PvdQ inh)
O=C(COc1ccccc1Cl)Nc1ccccc1C(=O)Nc1cccc(C(=O)O)c1	rRNA inh HTS -29
O=C(Sc1cccc2cccnc12)c1ccccc1Br	ARNT TACC3 PPI 75
COc1ccc(S(=O)(=O)N(C)C[C@H]2Oc3ccc(NC(=O)Nc4c(C)noc4C)cc3CC(=O)N([C@H](C)CO)C[C@@H]2C)cc1	none (no result: PvdQ inh)
O=C(CCCc1nc2ccccc2s1)N1CCN(c2ccccc2F)CC1	none
Cc1cc(=O)c2ccccc2n1Cc1ccccc1	rRNA inh HTS -22
Oc1ccc(C=NNc2nc3ccccc3s2)c(O)c1	none
COc1ccc(S(=O)(=O)N(C)C[C@H]2Oc3ccc(NC(=O)NC4CCCCC4)cc3CC(=O)N([C@H](C)CO)C[C@H]2C)cc1	none (no result: PvdQ inh)
CCC(=O)NC[C@@H]1[C@@H](c2ccc(-c3cccc(F)c3)cc2)[C@@H](CO)N1C(=O)CC	none (no result: PvdQ inh)
C[C@@H]1CN([C@H](C)CO)C(=O)Cc2cc(NC(=O)C3CCCCC3)ccc2O[C@@H]1CN(C)Cc1ccc(Oc2ccccc2)cc1	none (no result: ARNT TACC3 PPI, PvdQ inh)
C[C@H](CO)N1C[C@H](C)[C@H](CN(C)C(=O)Nc2ccc(-c3ccccc3)cc2)OCc2ccccc2-c2c(n(C)c3ccccc23)C1=O	none (no result: ARNT TACC3 PPI, PvdQ inh)
O=S1(=O)N[C@@H](Cc2ccccc2)COc2cccc(N3CCC[C@H]3CO)c21	rRNA inh HTS -27 (no result: ARNT TACC3 PPI, ERAP1 HTS inh, PvdQ inh)
FC(F)Oc1ccc(-n2cc(-c3ccc(Cl)cc3)[n+]3c2CCCCC3)cc1	rRNA inh HTS -47.1
Oc1ccc(/C=N/NC(=S)Nc2cccnc2)c(O)c1	ARNT TACC3 PPI 65 (no result: F508del corr, ERAP1 HTS inh, rRNA inh HTS)
COc1cc(OC)cc(C(=O)N2CC(=O)Nc3ccccc32)c1	F508del corr 8.7
O=C(NCc1ccccc1Cl)c1ccccc1CCc1ccccc1	none
Oc1ccc(C=NNC(=S)Nc2ccc(F)cc2)c(O)c1	ARNT TACC3 PPI 65
CC(C)(C)N(Cc1ccccc1)C(=O)c1cc2ccccc2o1	F508del corr 10.0
COc1ccc(OC)c(CC(=O)NC(c2ccccc2)c2ccccc2)c1	none (no result: ARNT TACC3 PPI)
COc1cc(NC(=O)c2cnc(N)s2)cc(C(=O)Nc2cccc(C(F)(F)F)c2)c1	none (no result: ARNT TACC3 PPI, PvdQ inh)
N#CC(c1ccccc1)c1ccc(C(=O)c2ccc(F)cc2)cc1 (stereo not given)	none (no result: F508del corr, ERAP1 HTS inh, rRNA inh HTS)
CC1C(=O)Nc2ccccc2N1C(=O)c1ccc(Cl)c(Cl)c1 (stereo not given)	rRNA inh HTS -27
CCn1c2ccccc2c2cc(/C=N/n3c(-c4cc(C)[nH]n4)n[nH]c3=S)ccc21	rRNA inh HTS -31
CCCCn1c(N)c(N(CCC(C)C)C(=O)c2c(C)noc2C)c(=O)[nH]c1=O	none
CC(C)NC(=O)Nc1ccc2c(c1)C(=O)N([C@@H](C)CO)C[C@@H](C)[C@@H](CN(C)C(=O)c1ccncc1)OCCCC[C@@H](C)O2	none (no result: PvdQ inh)
Cc1ccc(S(=O)(=O)N(C)C[C@@H]2Oc3ccc(NS(=O)(=O)c4cn(C)cn4)cc3CC(=O)N([C@H](C)CO)C[C@H]2C)cc1	none (no result: ARNT TACC3 PPI, ERAP1 HTS inh, PvdQ inh)
Cc1cccc(C)c1NC(=O)CSc1nnc(NC(=O)c2ccccc2C(=O)O)s1	ERAP1 HTS inh 45
O=c1cc(O)c(-c2ccc(Cl)c(Cl)c2)c(Cl)[nH]1	rRNA inh HTS -27 (no result: ARNT TACC3 PPI)
CC(C)NC(=O)Nc1ccc2c(c1)C(=O)N([C@@H](C)CO)C[C@H](C)[C@H](CN(C)C(=O)Cc1ccccc1)OCCCC[C@@H](C)O2	none (no result: PvdQ inh)
Cc1ccc(-c2ccc3c(c2)O[C@@H](CN(C)C(=O)Nc2ccc(F)cc2)[C@@H](C)CN([C@H](C)CO)S3(=O)=O)cc1	F508del corr 8.5 (no result: PvdQ inh)
Cc1noc(NS(=O)(=O)c2ccc(NC(=O)CSc3nc4c(cc3C#N)CCCC4)cc2)c1C	rRNA inh HTS -24.7 (no result: ERAP1 HTS inh)

Screening results (PubChem BioAssay)
